Experimental data taken from ChEMBL document CHEMBL1201862, “PubChem BioAssay data set” (2004).
In all, about 400,000 compounds went through this assay and about 2,100 (0.53%) were called active. Not shown: some 14% with an inconclusive outcome. How the calls were made is not given here. The entries come from a sample that favours actives as a whole.

Target: Ataxin-2 (Homo sapiens) (UniProt Q99700)
Assay: qHTS for Inhibitors of ATXN expression.
Type: functional

Ataxin-2 (Homo sapiens), sequence (Q99700 whole entry): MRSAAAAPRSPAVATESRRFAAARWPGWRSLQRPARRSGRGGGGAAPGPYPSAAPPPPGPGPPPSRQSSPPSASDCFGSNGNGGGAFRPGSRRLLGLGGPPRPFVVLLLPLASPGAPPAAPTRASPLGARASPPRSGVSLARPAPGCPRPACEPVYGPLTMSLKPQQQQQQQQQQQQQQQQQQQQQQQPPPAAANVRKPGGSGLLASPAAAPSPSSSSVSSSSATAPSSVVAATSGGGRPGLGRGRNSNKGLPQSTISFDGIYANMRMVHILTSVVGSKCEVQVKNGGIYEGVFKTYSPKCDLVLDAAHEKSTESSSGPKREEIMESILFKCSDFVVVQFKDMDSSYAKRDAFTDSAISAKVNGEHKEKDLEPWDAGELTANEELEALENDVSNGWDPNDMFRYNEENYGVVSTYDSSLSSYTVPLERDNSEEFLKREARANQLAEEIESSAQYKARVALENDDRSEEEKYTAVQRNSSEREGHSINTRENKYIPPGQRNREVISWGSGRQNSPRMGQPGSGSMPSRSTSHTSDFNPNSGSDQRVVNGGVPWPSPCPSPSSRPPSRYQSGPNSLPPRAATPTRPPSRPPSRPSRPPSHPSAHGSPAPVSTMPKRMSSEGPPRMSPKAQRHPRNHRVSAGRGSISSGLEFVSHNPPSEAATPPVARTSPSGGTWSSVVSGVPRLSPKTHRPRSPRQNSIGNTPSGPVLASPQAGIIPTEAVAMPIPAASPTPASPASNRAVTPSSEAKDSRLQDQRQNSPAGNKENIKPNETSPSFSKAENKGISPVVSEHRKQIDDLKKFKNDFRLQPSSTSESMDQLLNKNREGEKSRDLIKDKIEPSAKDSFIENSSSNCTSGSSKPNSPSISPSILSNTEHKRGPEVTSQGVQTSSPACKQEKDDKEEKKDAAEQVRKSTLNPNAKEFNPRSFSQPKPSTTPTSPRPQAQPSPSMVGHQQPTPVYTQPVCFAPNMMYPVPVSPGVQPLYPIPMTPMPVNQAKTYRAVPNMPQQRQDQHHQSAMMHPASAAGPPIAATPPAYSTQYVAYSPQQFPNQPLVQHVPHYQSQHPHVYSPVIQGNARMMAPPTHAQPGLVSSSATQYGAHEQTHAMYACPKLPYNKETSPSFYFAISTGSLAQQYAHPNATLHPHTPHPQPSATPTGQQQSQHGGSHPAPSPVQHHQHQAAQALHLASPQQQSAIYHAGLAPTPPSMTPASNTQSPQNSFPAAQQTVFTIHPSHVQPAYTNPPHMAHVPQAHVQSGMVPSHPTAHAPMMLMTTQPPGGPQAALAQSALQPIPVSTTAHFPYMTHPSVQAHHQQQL

| SMILES | Potency |
| --- | --- |
| CN(CC(=O)Nc1cccc(Cl)c1)S(=O)(=O)c1ccc2[nH]c3c(c2c1)CCCC3 | 39.8 µM (active) |
| Cc1cccc(N/N=C(\C=O)C(=O)c2ccc(Br)cc2)c1 | 31.6 µM (active) |
| Cc1ccccc1C(=O)OC(C)CN1CCN(C)CC1 (centres undefined) | inactive |
| Cc1cccn2c(=O)c3cc(S(=O)(=O)c4ccc(F)cc4)c(=N)n(Cc4ccco4)c3nc12 | inactive |
| COc1ccc(Cl)cc1-c1n[nH]c(SCC(=O)NC2CC2)n1 | inactive |
| Cc1ccc(C(=O)Nc2c(C)cc(-c3ccccc3)oc2=O)cc1 | inactive |
| Brc1ccccc1C1CC(c2ccccc2)=Nc2ccccc2N1 (centres undefined) | inactive |
| CC(C)c1ccc2[nH]c3c(c2c1)CCC/C3=N\NC(=O)c1ccncc1 | inactive |
| CC(Oc1ccccc1Cl)C(=O)N(Cc1cccs1)C1CCS(=O)(=O)C1 (centres undefined) | inactive |
| COc1cccc(Cn2c(=O)c3ccccc3n3nc(C)cc23)c1 | inactive |
| Cc1ccc(S(=O)(=O)c2cc3ccccc3nc2N)cc1 | inactive |
| Nc1c(C(=O)Nc2ccc(Br)cc2)sc2nc(-c3ccco3)ccc12 | inactive |
| CCOC(=O)N1CCc2[nH]c3ccc(C)cc3c2C1 | inactive |
| CCC(=O)NCCCc1nc2ccccc2n1Cc1ccccc1F | inactive |
| CCCCOC(=O)c1ccc(NC(=O)C(=O)NCCN(CC)CC)cc1 | inactive |
| COc1cc(/C=C(\C#N)c2nc3cc(C)ccc3[nH]2)ccc1OCc1ccc(C)cc1 | inactive |
| COc1ccc(Cn2c(C)nc3ccc([N+](=O)[O-])cc3c2=O)cc1 | inactive |
| C=CCc1cccc(/C=N/NC(=O)C(=O)Nc2ccc(C)cc2)c1O | inactive |
| O=C(O)c1ccc(S(=O)(=O)N2CCN(c3ccccn3)CC2)cc1 | inactive |
| COc1ccc(CCC(=O)OCC(=O)Nc2ccc(OC)c(OC)c2)cc1OC | inactive |
| COc1cc(/C=C2\SC(=S)N(NC(=O)c3ccc(O)cc3)C2=O)ccc1O | 12.6 µM (active) |
| O=C(O)c1ccc2nc(-c3ccco3)c(-c3ccco3)nc2c1 | inactive |
| Cc1ccc(NC(=O)Cn2sc3ccccc3c2=O)cc1 | 25.1 µM (active) |
| CCN(CC)CCN1C2=C(C(=O)CC(C)(C)C2)C(c2cccc(F)c2)C2=C1CC(C)(C)CC2=O | inactive |
| O=C(CN1CCc2ccccc21)Nc1ccc2c(c1)OCCCO2 | inactive |

| SMILES | Potency |
| --- | --- |
| Cc1ccc(NC(=O)CSc2cccc3cccnc23)c(C)c1 | 39.8 µM (active) |
| O=S(=O)(NCC1CCN(Cc2ccccc2)CC1)c1ccccc1C(F)(F)F | inactive |
| CCn1nc(NC(=O)c2cccs2)c2cc3ccccc3nc21 | inactive |
| COc1cc2c(cc1NC(=O)COC(=O)/C=C/c1ccccc1)oc1ccccc12 | 17.8 µM (active) |
| O=CN(c1ccccc1)c1ccc2ccccc2c1 | inactive |
| O=C(Nc1cc2c(=O)n(-c3ccc(Oc4ccccc4)cc3)ccc2oc1=O)c1ccccc1 | inactive |
| CCN(CC)C1=CC2=CC(=C(C#N)C#N)CCC2CC1 (centres undefined) | inactive |
| COc1ccc(C(C(=O)NC2CCCC2)N(C(=O)c2ccco2)c2cc3c(cc2C(C)=O)OCO3)cc1 (centres undefined) | inactive |
| COc1ccc2nc(C)cc(N/N=C/c3ccccc3)c2c1 | 31.6 µM (active) |
| N#C/C(=C(/O)COC(=O)COc1cccc(Br)c1)c1nc2ccccc2[nH]1 | 22.4 µM (active) |
| O=C(/C=C/c1ccco1)Nc1ccc2nc3n(c(=O)c2c1)CCCC3 | inactive |
| O=C(Nc1cccc(Br)c1)C1CCCC1 | inactive |
| O=C1[C@H](Cc2ccccc2)NCC=CC[C@@H](c2ccc(Cl)cc2)N1Cc1ccccc1 | 35.5 µM (active) |
| CC(C)Cc1cc(C(=O)N2CCC(N3CCC(C(=O)N4CCCC4)CC3)CC2)[nH]n1 | inactive |
| COc1ccccc1CNc1ccc(Br)cn1 | inactive |
| Cc1ccc(Cn2c(C(=O)O)c(CNCCc3ccco3)c3ccc(C)cc32)cc1 | 39.8 µM (active) |
| COc1cc(OC)c2cc(C(=O)N/N=C/c3ccccc3O)[nH]c2c1 | inactive |
| COc1ccc(-n2c(=O)/c(=C\c3cccs3)s/c2=C(/C#N)C(=O)NCCN2CCOCC2)cc1 | inactive |
| CCN1CCN(Cc2c(O)ccc3c(C)c(-c4ccccc4)c(=O)oc23)CC1 | inactive |
| CC(=O)c1cc2c(cc1NC(=O)CSc1nc3cc(C)ccc3[nH]1)OCO2 | inactive |
| O=C(c1nc2n(n1)C(c1ccc(Cl)cc1)C=C(c1ccccc1)N2)N1CCOCC1 (centres undefined) | inactive |
| Cn1cc(C(=O)N2CCN(c3cccc(C(F)(F)F)c3)CC2)c2c3ccccc3n(C)c2c1=O | 31.6 µM (active) |
| Cc1cc(C)n(-c2nnc(Cl)c3ccccc23)n1 | 39.8 µM (active) |
| COCCCn1c(=N)c(C(=O)NC2CCCC2)cc2c(=O)n3cc(C)ccc3nc21 | inactive |
| CN1C(=O)/C(=N\C2CCCCC2)c2c3ccccc3c(O)c3cccc1c23 | inactive |

| SMILES | Potency |
| --- | --- |
| COc1cc(/C=C/c2nc(O)c3ccccc3n2)cc(Cl)c1O | inactive |
| O=C(CN(Cc1ccccc1)C(=O)c1csnn1)NCCc1ccccc1 | inactive |
| O=C(Nc1ccc([N+](=O)[O-])cc1)Nc1ccc(OC(F)F)c(Cl)c1 | 35.5 µM (active) |
| Oc1ccccc1C=NN=Cc1c(O)ccc2ccccc12 | inactive |
| CCNS(=O)(=O)c1ccc(CCC(=O)N2CCc3ccccc3C2)cc1 | inactive |
| CC(C)(C)c1ccc(C(=O)N2CCC(=O)N([C@H](COCc3ccccc3)Cc3ccccc3)CC2)cc1 | 35.5 µM (active) |
| CCOC(=O)C1=C(C)c2ccccc2N(C(=O)OC)C1(C)C(=O)OCC (centres undefined) | 35.5 µM (active) |
| Cc1ccc(N2C(=O)/C(=C/NC3CCS(=O)(=O)C3)c3ccccc3C2=O)c(C)c1 (centres undefined) | inactive |
| CC12CCC(=O)N1C(C(=O)N1CCN(S(=O)(=O)c3ccc(Br)cc3Cl)CC1)CS2 (centres undefined) | inactive |
| COc1cc2cc(CNc3ccccc3)c(=O)n(CC(=O)Nc3ccccc3)c2cc1OC | inactive |
| O=C(OCC(=O)N1CCCC1=O)C1CCN(S(=O)(=O)c2ccc(Cl)c(C(F)(F)F)c2)CC1 | inactive |
| Cc1nn(C)c(C)c1N1C(=O)c2cccc3c(Br)ccc(c23)C1=O | inactive |
| CC(=O)Nc1ccc(S(=O)(=O)Nc2cccc3cccnc23)cc1 | inactive |
| COc1ccc(C(=O)N[C@H](C(=O)Nc2nc3ccccc3[nH]2)C(C)C)cc1 | inactive |
| CNCCCOc1ccc(C)cc1OC | inactive |
| CCOc1cc(/C=N/Nc2nc(-c3cccc(S(=O)(=O)N4CCCC4)c3)cs2)ccc1O | 25.1 µM (active) |
| CC1CCN(CCCNC(=O)c2cc3c(Cl)nc4ccccc4c3s2)CC1 | 39.8 µM (active) |
| Nc1nnc(-c2cc3ccccc3oc2=O)s1 | inactive |
| CCC(C)n1c(=N)c(C(=O)NC2CCCC2)cc2c(=O)n3ccccc3nc21 (centres undefined) | inactive |
| O=C(NCc1ccc(F)cc1)c1cccc2c1C(=O)c1ccc(N3CCC(Cc4ccccc4)CC3)cc1S2(=O)=O | inactive |
| COc1ccc(C2CC(c3cccc(Br)c3)=NN2c2ccc(S(N)(=O)=O)cc2)cc1 (centres undefined) | inactive |
| COC(=O)NCC(c1cccnc1)N1CCN(c2ccccc2)CC1 (centres undefined) | inactive |
| COC(=O)c1ccc2[nH]c3cccc(/C(=C/c4ccccc4)c4ccccc4)c3c2c1 | 39.8 µM (active) |
| C/C(Cl)=C\Cn1c(O)c(/N=N/C(=N)S)c2ccccc21 | 29.9 µM (active) |
| O=C(CCS(=O)(=O)c1ccccc1)N(CCCN1CCOCC1)c1nc2ccccc2s1 | 39.8 µM (active) |

| SMILES | Potency |
| --- | --- |
| O=C(Nc1ccc(F)cc1)c1cccnc1NCCc1ccccc1 | inactive |
| COc1cccc(OC)c1C(=O)Nc1ccc(Br)c(C(=O)c2ccccc2)c1 | inactive |
| Cc1cc(C)c(C#N)c(OCc2ccc(Cl)nc2)n1 | inactive |
| CC(=O)N1CCN(Cc2nc(O)c3c(-c4ccccc4)csc3n2)CC1 | inactive |
| Cc1ccc(Cl)c(NC(=O)COC(=O)c2ccccc2C(=O)c2ccc(Cl)c([N+](=O)[O-])c2)c1Cl | 20 µM (active) |
| CCOC(=O)c1c(NC(=O)c2ccccc2Cl)sc2c1CCc1ccccc1-2 | inactive |
| FC(F)Oc1ccc(/C=N/NC(=S)Nc2cc(C(F)(F)F)ccc2Cl)cc1 | 39.8 µM (active) |
| CNC(=O)c1ccc(NC(=O)C2CCN(S(=O)(=O)c3cccc(C(F)(F)F)c3)CC2)cc1 | inactive |
| COc1ccc2nc(S)cc(C)c2c1 | inactive |
| Cc1cc(=O)oc2cc(OC(=O)c3cncc(Br)c3)ccc12 | inactive |
| CCOC(=O)c1cnc2nc(N3CCOCC3)nn2c1N | inactive |
| Cn1c(=O)c2c(nc(Oc3cccc(Br)c3)n2C)n(C)c1=O | inactive |
| N#CC(C#N)=C1C=C2C=C(N3CCOCC3)CCC2CC1 (centres undefined) | inactive |
| CCc1nc2ccc(C(=O)Nc3nnc(C)s3)cc2nc1CC | inactive |
| CC1=CN2C(=N)/C(=C/c3cc(Cl)c(O)c(Cl)c3)C(=O)N=C2S1 | inactive |
| Cc1ccc(C2(c3ccc(C)cc3)NC(=O)N(CC(=O)NCCCN3CCCC3=O)C2=O)cc1 | inactive |
| CCCCNC(=O)COC(=O)c1c2c(nc3ccccc13)/C(=C\c1cccs1)CC2 | inactive |
| COC(=O)c1ccc(COc2ccccc2OC)o1 | inactive |
| CCCCc1cc(-c2nnc(S)o2)c2ccccc2n1 | inactive |
| Cc1ccsc1C(=O)OCC(=O)Nc1cccc(F)c1 | inactive |
| CCOc1cc(/C=C2\CN(C)C/C(=C\c3ccc(O)c(OCC)c3)C2=O)ccc1O | 15.8 µM (active) |
| Oc1ccc(Cl)cc1/C=N/c1ccc2c3c(cccc13)CC2 | inactive |
| Nc1nc(O)cc(N=Nc2ccc(O)cc2)n1 | 17.8 µM (active) |
| CN1CCN(c2ccc([N+](=O)[O-])c(-n3nc(-c4ccccc4)c4ccccc4c3=O)c2)CC1 | 35.5 µM (active) |
